6 molecules from PubChem BioAssay (EPA / NIEHS) can be followed below.

Read-out in assay [1]: Decorin, DCN (gene 1634)
As to the kind of experiment: BSK_MyoF_Decorin: BioMAP Diversity Plus: MyoF Assay for Decorin Biomarker Activity (AID 2284265). The conditions noted are these: primary human lung fibroblasts. A digest of the protocol: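 Human lung fibroblast cultures were dosed for 24 h, and decorin was then measured by ELISA. Parallel cultures were stained with sulforhodamine B for total protein as a cytotoxicity check. Gain of signal was fitted relative to DMSO.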

Read-out in assay [2]: KRT18 (gene 3875)
Put plainly: BSK_BF4T_Keratin818: BioMAP Diversity Plus: BF4T Assay for Keratin 818 Biomarker Activity (AID 2284266). The following applies: primary human bronchial epithelial cells with fibroblasts. A digest of the protocol: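 Keratin 8/18 levels quantified by ELISA after 24 h chemical treatment of bronchial epithelial cell/dermal fibroblast co-cultures, fitted in positive direction relative to DMSO. Parallel SRB staining tracks overt cytotoxicity.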

A short description of assay [3]: BSK_MyoF_SRB: Viability Assessment in the BioMAP Diversity Plus: MyoF Assay (AID 2284267).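 Note: total protein by SRB absorbance in parallel cultures as cytotoxicity measure; cells assessed 24 h after compound addition.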 The conditions noted are these: primary human lung fibroblasts. A digest of the protocol: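 In this viability endpoint, fibroblasts from human lung are treated for 24 h, TCA-fixed, SRB-stained (0.1%) and read at 560 nm. Gain of signal relative to DMSO defines activity.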
Read-out in assay [4]: Matrix Metallopeptidase 1 (MMP1), MMP1 (gene 4312)
Put plainly: BSK_MyoF_MMP1: BioMAP Diversity Plus: MyoF Assay for Matrix Metallopeptidase 1 (MMP1) Biomarker Activity (AID 2284268). The following applies: primary human lung fibroblasts. The procedure, abridged: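 Human lung fibroblast primary cells; MMP1 measured by ELISA 24 h after dosing, fitted in the positive direction relative to DMSO. Parallel SRB staining (0.1%, after 10% TCA fixation, 560 nm) assesses overt cytotoxicity.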

Read-out in assay [5]: TIMP metallopeptidase inhibitor 1 (TIMP1), TIMP1 (gene 7076)
As to the kind of experiment: BSK_MyoF_TIMP1: BioMAP Diversity Plus: MyoF Assay for TIMP metallopeptidase inhibitor 1 (TIMP1) Biomarker Activity (AID 2284269). The following applies: primary human lung fibroblasts. A digest of the protocol:
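Fibroblasts from human lung are dosed with chemical, cultured 24 h, and assayed for TIMP-1 by ELISA. Increases over the DMSO baseline are scored, with SRB total-protein staining run in parallel for cytotoxicity.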

Read-out in assay [6]: Matrix Metallopeptidase 1 (MMP1), MMP1 (gene 4312)
Put plainly: BSK_BF4T_MMP1: BioMAP Diversity Plus: BF4T Assay for Matrix Metallopeptidase 1 (MMP1) Biomarker Activity (AID 2284270). The following applies: primary human bronchial epithelial cells with fibroblasts. The procedure, abridged:
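MMP-1 quantified by ELISA in primary human bronchial epithelial/dermal fibroblast co-cultures, 24 hours post-dosing, with DMSO as baseline; parallel sulforhodamine B staining (560 nm) tracks overt cytotoxicity.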

Read-out in assay [7]: Matrix Metallopeptidase 3 (MMP3), MMP3 (gene 4314)
As to the kind of experiment: BSK_BF4T_MMP3: BioMAP Diversity Plus: BF4T Assay for Matrix Metallopeptidase 3 (MMP3) Biomarker Activity (AID 2284271). The following applies: primary human bronchial epithelial cells with fibroblasts. The procedure, abridged:
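MMP-3 level read by ELISA after 24 h chemical exposure of bronchial epithelial cell/dermal fibroblast co-cultures, fitted upward relative to DMSO. Parallel cultures stained with 0.1% SRB after TCA fixation gauge overt cytotoxicity.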

Read-out in assay [8]: Tissue plasminogen activator (tPA), PLAT (gene 5327)
As to the kind of experiment: BSK_BF4T_tPA: BioMAP Diversity Plus: BF4T Assay for Tissue plasminogen activator (tPA) Biomarker Activity (AID 2284272). The following applies: primary human bronchial epithelial cells with fibroblasts. The procedure, abridged:
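tPA level quantified by ELISA at 24 h post-treatment in bronchial epithelial/dermal fibroblast co-cultures, gain of signal scored against DMSO baseline. Parallel cultures stained with 0.1% SRB (560 nm) to flag overt cytotoxicity.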

Read-out in assay [9]: Plasminogen Activator Inhibitor-1 (PAI1), SERPINE1 (gene 5054)
As to the kind of experiment: BSK_BF4T_PAI1: BioMAP Diversity Plus: BF4T Assay for Plasminogen Activator Inhibitor-1 (PAI1) Biomarker Activity (AID 2284273). The conditions noted are these: primary human bronchial epithelial cells with fibroblasts. The procedure, abridged: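 PAI-1 levels quantified by ELISA 24 h post-dosing in bronchial epithelial cell plus dermal fibroblast cultures. Signal gain referenced to DMSO baseline. Sulforhodamine B total-protein staining of parallel wells checked cytotoxicity.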

Read-out in assay [10]: Matrix Metallopeptidase 9 (MMP9), MMP9 (gene 4318)
As to the kind of experiment: BSK_BF4T_MMP9: BioMAP Diversity Plus: BF4T Assay for Matrix Metallopeptidase 9 (MMP9) Biomarker Activity (AID 2284276). The following applies: primary human bronchial epithelial cells with fibroblasts. A digest of the protocol: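 MMP-9 levels were measured by ELISA after 24 h exposure of bronchial epithelial cell/dermal fibroblast co-cultures, with DMSO as baseline. Parallel cultures were stained with 0.1% SRB after TCA fixation, read at 560 nm, to flag overt cytotoxicity.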

Read-out in assay [11]: Interleukin-8 (IL8), CXCL8 (gene 3576)
As to the kind of experiment: BSK_IMphg_IL8: BioMAP Diversity Plus: IMphg Assay for Interleukin-8 (IL8) Biomarker Activity (AID 2284277). The following applies: primary human endothelial cells with macrophages. The procedure, abridged: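 IL-8 levels were measured by ELISA 24 h after dosing in primary human venular endothelial cell–macrophage cultures, referenced to DMSO; parallel SRB staining monitored overt cytotoxicity.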

Read-out in assay [12]: Intercellular Adhesion Molecule 1 (ICAM1), ICAM1 (gene 3383)
Put plainly: BSK_BE3C_ICAM1: BioMAP Diversity Plus: BE3C Assay for Intercellular Adhesion Molecule 1 (ICAM1) Biomarker Activity (AID 2284278).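 For outcome: cell-surface ICAM-1 protein level quantified by ELISA.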 The following applies: primary human bronchial epithelial cells. The procedure, abridged:
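hu bronchial epithelial primary cells, 24 h cpd exposure, ICAM-1 ELISA; gain-of-signal fit vs DMSO baseline.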

Read-out in assay [13]: Interleukin-8 (IL8), CXCL8 (gene 3576)
Put plainly: BSK_BE3C_IL8: BioMAP Diversity Plus: BE3C Assay for Interleukin-8 (IL8) Biomarker Activity (AID 2284280). The following applies: primary human bronchial epithelial cells. The procedure, abridged: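 Primary human bronchial epithelial cells (BE3C system) were exposed to test chemical for 24 h, and IL-8 levels were then measured by ELISA. Activity was fitted in the positive (gain-of-signal) direction against a DMSO negative-control baseline.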

Read-out in assay [14]: Epidermal growth factor receptor (EGFR), EGFR (gene 1956)
Put plainly: BSK_BE3C_EGFR: BioMAP Diversity Plus: BE3C Assay for Epidermal growth factor receptor (EGFR) Biomarker Activity (AID 2284281). The conditions noted are these: primary human bronchial epithelial cells. The procedure, abridged: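 Human primary bronchial epithelial cells were exposed to compound for 24 h, and cell-surface EGFR was then quantified by ELISA. Activity was fitted in the positive direction against the DMSO vehicle baseline.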

Read-out in assay [15]: KRT18 (gene 3875)
Put plainly: BSK_BE3C_Keratin818: BioMAP Diversity Plus: BE3C Assay for Keratin 818 Biomarker Activity (AID 2284282). The following applies: primary human bronchial epithelial cells. The procedure, abridged:
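In this multiplexed primary-cell system, bronchial epithelial cells were dosed and harvested at 24 h. Keratin 8/18 was determined by ELISA and analysed for increases over DMSO controls.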

Read-out in assay [16]: Matrix Metallopeptidase 9 (MMP9), MMP9 (gene 4318)
As to the kind of experiment: BSK_BE3C_MMP9: BioMAP Diversity Plus: BE3C Assay for Matrix Metallopeptidase 9 (MMP9) Biomarker Activity (AID 2284283). The conditions noted are these: primary human bronchial epithelial cells. A digest of the protocol:
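Human primary bronchial epithelial cells exposed 24 h to compound. MMP9 quantified by ELISA. SRB total-protein staining of parallel cultures assesses cytotoxicity. Positive-direction fit relative to DMSO.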

Read-out in assay [17]: Plasminogen activator inhibitor-1 (PAI1), SERPINE1 (gene 5054)
Put plainly: BSK_CASM3C_PAI1: BioMAP Diversity Plus: CASM3C Assay for Plasminogen activator inhibitor-1 (PAI1) Biomarker Activity (AID 2284284). The following applies: primary human coronary artery smooth muscle cells.

Read-out in assay [18]: urokinase Plasminogen Activator (uPA), PLAU (gene 5328)
As to the kind of experiment: BSK_BF4T_uPA: BioMAP Diversity Plus: BF4T Assay for urokinase Plasminogen Activator (uPA) Biomarker Activity (AID 2284275). The following applies: primary human bronchial epithelial cells with fibroblasts. A digest of the protocol: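 uPA levels measured by ELISA at 24 hours in BF4T cultures (bronchial epithelial cells plus dermal fibroblasts) and compared with DMSO; cytotoxicity tracked in parallel cultures by sulforhodamine B staining.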

Where “and” joins values, the source holds several entries; their conditions need not be identical. Equal values may be shown once. Some structures have more than one record in an assay (separate samples or runs), and their calls can disagree. Calls of active or inactive are those of the source. Rule for the calls: active = hit-call score of the fitted dose curve at least 0.9, where 1 is the maximum; inactive = score below 0.9.

For `O=C(O)C(F)(F)C(F)(F)C(F)(F)C(F)(F)C(F)(F)C(F)(F)C(F)(F)C(F)(F)C(F)(F)C(F)(F)C(F)(F)C(F)(F)F`, the outcome in assay [1], in assay [2], in [3], in assay [4], in assay [5] and in assay [6] was inactive. The result in assay [7], in assay [8], in assay [9], in assay [10], in assay [11] and in [12] was inactive. Also, the result in [13], in [14], in assay [15], in [16] and in [17] was inactive.

A word on the AC50: it is the concentration giving half of the maximal activity seen. `O=C(O)C(F)(F)C(F)(F)C(F)(F)C(F)(F)C(F)(F)C(F)(F)C(F)(F)C(F)(F)Cl`: the AC50 in assay [1] was 21.3 µM (active); in assay [2] it was 45 µM (active) and 49.7 µM (active); in assay [3] it was 30.9 µM (active) and 35.5 µM (active); in assay [4], 51.5 µM (active); in assay [5] it was 30 µM (active) and 47.9 µM (active); in [6], 48.7 µM (active) and 55 µM (active). In addition, the concentration at half-maximal activity (AC50) in [7] is 52.7 µM (active) and 55.1 µM (active); in assay [8], 10.7 µM (active) and 5.95 µM (active); in assay [10], 37.1 µM (active) and 30 µM (active); in assay [12] it was 45.1 µM (active) and 45.8 µM (active); in [13] it was 38 µM (active) and 30 µM (active); in assay [14], 13.6 µM (active) and 11.5 µM (active). The AC50 in assay [15] was 48.7 µM (active) and 56 µM (active); in [16], 42.9 µM (active) and 40.4 µM (active). In addition, the result in assay [1], in assay [4] and in [17] was inactive.

With `C=C(C)C(=O)OCC(F)(F)C(F)(F)C(F)(F)C(F)(F)C(F)(F)C(F)(F)C(F)(F)F`, the result in assay [1], in assay [2], in assay [3], in [4], in assay [5] and in [7] was inactive. The outcome in assay [8], in assay [9], in [10], in [12], in assay [13] and in assay [14] was inactive. The outcome in [15], in assay [16] and in assay [17] was inactive.

Take `FC(F)(F)C(F)(F)C(F)(F)C(F)(F)C(F)(F)C(F)(F)C(F)(F)C(F)(F)CCS`: the outcome in assay [1], in assay [2], in [3], in assay [4], in assay [5] and in [6] was inactive. Further, the result in [7], in [8], in assay [10], in [12], in assay [13] and in assay [14] was inactive. For the same molecule, the outcome in assay [15], in [16] and in assay [17] was inactive.

Consider `O=C(O)C(F)(F)C(F)(F)C(F)(F)C(F)(F)C(F)(F)C(F)(F)C(F)(F)C(F)(F)C(F)(F)C(F)F`, for which the outcome in [1], in assay [4], in assay [5], in assay [7], in assay [13] and in assay [14] was inactive. The result in assay [17] was inactive. For the same molecule, the AC50 in [2] is 22.7 µM (active) and 30 µM (active); in assay [3], 21.3 µM (active) and 21.9 µM (active); in assay [5] it was 50.9 µM (active); in assay [7], 30 µM (active); in assay [8], 9.23 µM (active) and 5.95 µM (active); in assay [10], 21.4 µM (active) and 15.7 µM (active). In addition, the AC50 in assay [12] was 20.3 µM (active) and 21.1 µM (active); in assay [14], 7.89 µM (active); in assay [15], 19.6 µM (active) and 10.5 µM (active); in assay [16], 14.2 µM (active) and 10.6 µM (active).

As to `OCC(F)(F)C(F)(F)C(F)(F)C(F)F`, the concentration at half-maximal activity (AC50) in assay [1] was 5.95 µM (active); in [13], 14.5 µM (active). Moreover, the result in assay [1], in [2], in assay [3], in assay [4], in [5] and in assay [6] was inactive. For the same molecule, the result in assay [7], in assay [8], in [18], in assay [10], in [12] and in [13] was inactive. In addition, the outcome in assay [14], in assay [15], in [16] and in [17] was inactive.
